Measured values reported in ChEMBL document CHEMBL5606458, “ASAP - ZIKV NS2B-NS3 protease fluorescence single point” (2024).
The campaign covered roughly 2,700 compounds. About 160 (5.9%) showed an effect of 50% or more. The list comes from a sample in which strong results are over-represented; it also holds similar structures and randomly drawn compounds.

Target: Nonstructural protein 3 (Zika virus) (UniProt A0A024AXB9)
Sequence (A0A024AXB9 as listed by the source): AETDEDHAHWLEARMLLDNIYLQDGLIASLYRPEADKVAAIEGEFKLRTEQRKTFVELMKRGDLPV

For `CCCC[C@H](NC(C)=O)C(=O)N[C@H](C(=O)Nc1ccc(C(N)=O)cc1)c1ccc(OCc2ccccc2)cc1`, which inhibition (PRVABC59, Concentration 49.5 uM, Number of replicates 2.0, Standard deviation 1.0117053428289626 %) is on record?
The inhibition was -1.83%.

What about the inhibition (PRVABC59, Concentration 99.01 uM, Number of replicates 2.0, Standard deviation 0.9364545471831264 %) of the same molecule?
Its inhibition is 1.23%.

What about the inhibition (PRVABC59, Concentration 198.0 uM, Number of replicates 2.0, Standard deviation 0.5455676889131452 %) of the same molecule?
The inhibition was 17.7%.

Which inhibition (PRVABC59, Concentration 49.5 uM, Number of replicates 2.0, Standard deviation 1.682765526064386 %) does the source give for `CCCC[C@H](NC(C)=O)C(=O)N[C@@H](C(=O)NCc1ccc(C(N)=O)cc1)c1ccc(OCc2ccccc2)cc1` here?
The inhibition was -0.555%.

What about the inhibition (PRVABC59, Concentration 99.01 uM, Number of replicates 2.0, Standard deviation 1.8317792493099265 %) of the same molecule?
The inhibition was 2.22%.

What about the inhibition (PRVABC59, Concentration 198.0 uM, Number of replicates 2.0, Standard deviation 1.8535860287294632 %) of the same molecule?
The inhibition was 8.29%.

With `CCCCCC(=O)N[C@H](C(=O)NCc1cccc(CN)c1)C1CCCCC1` as the molecule, how does the inhibition (PRVABC59, Concentration 49.5 uM, Number of replicates 2.0, Standard deviation 0.08302069360936502 %) read?
Its inhibition is -2.7%.

And the inhibition (PRVABC59, Concentration 99.01 uM, Number of replicates 2.0, Standard deviation 0.655862366837183 %)?
The inhibition was -1.9%.

And the inhibition (PRVABC59, Concentration 198.0 uM, Number of replicates 2.0, Standard deviation 0.31962821211509684 %)?
The inhibition was 41.3%.

With `COc1ccc2nc(C(F)(F)F)nc(N3CCN(c4ccc(N)nc4)CC3)c2c1` as the molecule, how does the inhibition (PRVABC59, Concentration 49.5 uM, Number of replicates 2.0, Standard deviation 0.8584962379889504 %) read?
Its inhibition is 14.4%.

And the inhibition (PRVABC59, Concentration 99.01 uM, Number of replicates 2.0, Standard deviation 2.1800251715639205 %)?
The inhibition was 28%.

What about the inhibition (PRVABC59, Concentration 198.0 uM, Number of replicates 2.0, Standard deviation 1.6255789961308644 %) of the same molecule?
Its inhibition is 43.6%.

With `CC(C)(CO)CN1CC[C@H](c2c[nH]c3ccccc23)C1` as the molecule, how does the inhibition (PRVABC59, Concentration 49.5 uM, Number of replicates 2.0, Standard deviation 3.1209329969075563 %) read?
The inhibition was 6.14%.

And the inhibition (PRVABC59, Concentration 99.01 uM, Number of replicates 2.0, Standard deviation 4.254828207009483 %)?
The inhibition was 11.2%.

And the inhibition (PRVABC59, Concentration 198.0 uM, Number of replicates 2.0, Standard deviation 3.604090306895346 %)?
The inhibition was 18.1%.

`O=C(NCC1CC1)c1cc(Cl)ccc1NS(=O)(=O)c1ccc(Oc2ccccc2Cl)cc1` was tested. Which inhibition (PRVABC59, Concentration 49.5 uM, Number of replicates 2.0, Standard deviation 1.3484995448740613 %) did it give?
The inhibition was 43%.

What about the inhibition (PRVABC59, Concentration 99.01 uM, Number of replicates 2.0, Standard deviation 16.06152873020096 %) of the same molecule?
Its inhibition is 40.6%.

And the inhibition (PRVABC59, Concentration 198.0 uM, Number of replicates 2.0, Standard deviation 0.4375207024201935 %)?
Its inhibition is 45.6%.

For `Cc1ccc(CNC(=O)c2cc(Cl)ccc2NS(=O)(=O)c2ccc(Oc3ccccc3Cl)cc2)s1`, which inhibition (PRVABC59, Concentration 49.5 uM, Number of replicates 2.0, Standard deviation 0.2822395742136887 %) is on record?
Its inhibition is 41.1%.

And the inhibition (PRVABC59, Concentration 99.01 uM, Number of replicates 2.0, Standard deviation 0.310134718781715 %)?
Its inhibition is 25.2%.

And the inhibition (PRVABC59, Concentration 198.0 uM, Number of replicates 2.0, Standard deviation 2.1364830937799217 %)?
Its inhibition is -9.71%.

Which inhibition (PRVABC59, Concentration 49.5 uM, Number of replicates 2.0, Standard deviation 0.1936300399043851 %) does the source give for `COC[C@@H](C)CNC(=O)c1cc(Cl)ccc1NS(=O)(=O)c1ccc(Oc2ccccc2Cl)cc1` here?
The inhibition was 40.8%.

And the inhibition (PRVABC59, Concentration 99.01 uM, Number of replicates 2.0, Standard deviation 0.11978876131329876 %)?
Its inhibition is 39.9%.

What about the inhibition (PRVABC59, Concentration 198.0 uM, Number of replicates 2.0, Standard deviation 0.12799289825703533 %) of the same molecule?
The inhibition was 17.9%.

With `CC(C)CNC(=O)c1cc(Cl)ccc1NS(=O)(=O)c1ccc(Oc2ccccc2Cl)cc1` as the molecule, how does the inhibition (PRVABC59, Concentration 49.5 uM, Number of replicates 2.0, Standard deviation 0.3286348250544809 %) read?
Its inhibition is 58.6%.

What about the inhibition (PRVABC59, Concentration 99.01 uM, Number of replicates 2.0, Standard deviation 0.058762822067828895 %) of the same molecule?
The inhibition was 54.7%.

And the inhibition (PRVABC59, Concentration 198.0 uM, Number of replicates 2.0, Standard deviation 2.167677830824169 %)?
Its inhibition is 37.6%.

What does the source list for `O=C(O)c1cc(Cl)ccc1NS(=O)(=O)c1ccc(Oc2ccccc2Cl)cc1`?
inhibition (PRVABC59, Concentration 15.0 uM, Number of replicates 2.0, Standard deviation 1.019095961302742 %): 25.6%; inhibition (PRVABC59, Concentration 49.5 uM, Number of replicates 2.0, Standard deviation 0.595671862422896 %): 67%; inhibition (PRVABC59, Concentration 99.01 uM, Number of replicates 2.0, Standard deviation 0.9962463002636517 %): 72.9%; inhibition (PRVABC59, Concentration 198.0 uM, Number of replicates 2.0, Standard deviation 0.4898259529465772 %): 64.4%

Which results are given for `NCc1cccc(NC(=O)c2cccc(NC(=O)OCc3ccccc3)n2)c1`?
inhibition (PRVABC59, Concentration 49.5 uM, Number of replicates 2.0, Standard deviation 2.909357334669415 %): 5.59%; inhibition (PRVABC59, Concentration 99.01 uM, Number of replicates 2.0, Standard deviation 2.139765153167162 %): 18.9%; inhibition (PRVABC59, Concentration 198.0 uM, Number of replicates 2.0, Standard deviation 5.981167842462736 %): 37.7%

For `CCn1ccnc(N[C@@H](Cc2c[nH]c3ccccc23)C(N)=O)c1=O`, which inhibition (PRVABC59, Concentration 49.5 uM, Number of replicates 2.0, Standard deviation 1.4026673489298387 %) is on record?
Its inhibition is 18.1%.

And the inhibition (PRVABC59, Concentration 99.01 uM, Number of replicates 2.0, Standard deviation 0.19191044848514063 %)?
The inhibition was 31.5%.

And the inhibition (PRVABC59, Concentration 198.0 uM, Number of replicates 2.0, Standard deviation 0.4743186100928729 %)?
Its inhibition is 43.7%.

For `NCc1cccc(NC(=O)[C@H]2COC3(CCOCC3)N2C(=O)OCc2ccccc2)c1`, which inhibition (PRVABC59, Concentration 49.5 uM, Number of replicates 2.0, Standard deviation 0.9938813563000084 %) is on record?
The inhibition was 5.38%.

And the inhibition (PRVABC59, Concentration 99.01 uM, Number of replicates 2.0, Standard deviation 1.914429893589366 %)?
Its inhibition is 19%.

And the inhibition (PRVABC59, Concentration 198.0 uM, Number of replicates 2.0, Standard deviation 1.323095447640423 %)?
Its inhibition is 40.3%.
